Data published in the supplement of paper PMC8728848.
The full list was thinned out, with the strongest signals kept by preference.

Legend:
Assay in all cases: glycan array binding signal (z-score within array); higher = stronger binding
Details in all cases: glycan notation: IUPAC condensed, linker removed
[1] = target: Fuc(a1-2)Gal(b1-3)GalNAc(b1-4)[Neu5Ac(a2-3)]Gal(b1-4)Glc
In short: (§1)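 The binding signal is a Z-score computed within each array and averaged over linkers. Arrays of the same protein sequence at different concentrations or buffers were also averaged together. Data originate from 3228 arrays in the Consortium for Functional Glycomics database, kept only where the protein sequence was available.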

Fuc(a1-2)Gal(b1-3)GlcNAc = target: Fuc(a1-2)Gal(b1-3)GlcNAc
In short: as §1

[2] = target: Fuc(a1-2)Gal(b1-3)GlcNAc(b1-3)Gal(b1-4)Glc
In short: as §1

[3] = target: Fuc(a1-2)Gal(b1-3)[Fuc(a1-4)]GlcNAc(b1-2)Man(a1-3)[Fuc(a1-2)Gal(b1-3)[Fuc(a1-4)]GlcNAc(b1-2)Man(a1-6)]Man(b1-4)GlcNAc(b1-4)[Fuc(a1-6)]GlcNAc(b1-4)[Fuc(a1-6)]GlcNAc
In short: as §1

Fuc(a1-2)Gal(b1-4)GlcNAc = target: Fuc(a1-2)Gal(b1-4)GlcNAc
In short: as §1

[4] = target: Fuc(a1-2)Gal(b1-4)GlcNAc6S
In short: as §1

[5] = target: Fuc(a1-2)Gal(b1-4)[Fuc(a1-3)]GlcNAc(b1-3)Gal(b1-4)[Fuc(a1-3)]GlcNAc(b1-3)Gal(b1-4)[Fuc(a1-3)]GlcNAc
In short: as §1

Fuc(a1-2)Gal6S(b1-4)Glc = target: Fuc(a1-2)Gal6S(b1-4)Glc
In short: as §1

[6] = target: Fuc(a1-2)[Gal(a1-3)]Gal(b1-4)GlcNAc
In short: as §1

[7] = target: Fuc(a1-2)[Gal(a1-3)]Gal(b1-4)GlcNAc(b1-2)Man
In short: as §1

[8] = target: Fuc(a1-2)[Gal(a1-3)]Gal(b1-4)[Fuc(a1-3)]Glc
In short: as §1

[9] = target: Fuc(a1-2)[GalNAc(a1-3)]Gal(b1-3)GlcNAc(b1-6)GalNAc
In short: as §1

[10] = target: Fuc(a1-2)[GalNAc(a1-3)]Gal(b1-4)GlcNAc(b1-3)GalNAc
In short: as §1

[11] = target: Fuc(a1-3)[Gal3S(b1-4)]GlcNAc6S
In short: as §1

[12] = target: Fuc(a1-3)[GalNAc(b1-4)]GlcNAc
In short: as §1

Fuc(a1-4)GlcNAc = target: Fuc(a1-4)GlcNAc
In short: as §1

Gal(a1-3)Gal(b1-4)Glc = target: Gal(a1-3)Gal(b1-4)Glc
In short: as §1

Gal(a1-3)Gal(b1-4)GlcNAc = target: Gal(a1-3)Gal(b1-4)GlcNAc
In short: as §1

[13] = target: Gal(a1-3)Gal(b1-4)GlcNAc(b1-2)Man
In short: as §1

[14] = target: Gal(a1-3)Gal(b1-4)GlcNAc(b1-2)Man(a1-3)[Gal(a1-3)Gal(b1-4)GlcNAc(b1-2)Man(a1-6)]Man(b1-4)GlcNAc(b1-4)GlcNAc
In short: as §1

[15] = target: Gal(b1-3)GalNAc(b1-3)Gal(a1-4)Gal(b1-4)Glc
In short: as §1

[16] = target: Gal(b1-3)GalNAc(b1-4)Gal(b1-4)Glc
In short: as §1

[17] = target: Gal(b1-3)GlcNAc(b1-2)Man(a1-3)[Gal(b1-3)GlcNAc(b1-2)Man(a1-6)]Man(b1-4)GlcNAc(b1-4)GlcNAc
In short: as §1

[18] = target: Gal(b1-3)GlcNAc(b1-3)GalNAc
In short: as §1

[19] = target: Gal(b1-3)[Fuc(a1-4)]GlcNAc(b1-2)Man
In short: as §1

[20] = target: Gal(b1-4)GlcNAc(a1-6)Gal(b1-4)GlcNAc
In short: as §1

[21] = target: Gal(b1-4)GlcNAc(b1-2)Man(a1-3)Man(b1-4)GlcNAc(b1-4)GlcNAc
In short: as §1

[22] = target: Gal(b1-4)GlcNAc(b1-2)Man(a1-3)[Gal(b1-4)GlcNAc(b1-2)Man(a1-6)]Man(b1-4)GlcNAc(b1-4)GlcNAc
In short: as §1

[23] = target: Gal(b1-4)GlcNAc(b1-2)Man(a1-3)[GlcNAc(b1-2)Man(a1-6)]Man(b1-4)GlcNAc(b1-4)GlcNAc
In short: as §1

[24] = target: Gal(b1-4)GlcNAc(b1-2)[Gal(b1-4)GlcNAc(b1-4)]Man(a1-3)[GlcNAc(b1-4)][Gal(b1-4)GlcNAc(b1-2)[Gal(b1-4)GlcNAc(b1-6)]Man(a1-6)]Man(b1-4)GlcNAc(b1-4)GlcNAc
In short: as §1

B1: PX14343C-bfa-541-26-541 (Bacteroides fragilis) (protein)
chain: KAPLDEIADDSFWSDETLVKYYVNDLYSEISVDGLQLQENRSDNSVSAQRDKYRASWFKFNYDMVSASDPQDDDVWEDYYVKVRKCNRFFERIGTSTIEESEKSRLTGEVHFLRAMFYFEMVKRYGGVILLDKVLTMEDNWEIPRSSEKECYDFILEDLKKATEMLPASYGSREKGRATKGAAYALKSRVELYDKRYEDVIKSCAEVYKLGYELVDGTTPEKYRSIWWTTNKDNKEIIFDVQYKSPDVYNNMMVCNMVTYINDKYGDRGWGGLGPTQELIDAFEMADGTPATQYSQAPADQVFDINTCGIYEGREPRFYANIVFHGSQIFFNADKGAVTVDRYLMDTPDKGDGSLTGYNVWKWIDYDNYNYPYAGAGSPDFSTNWIILRYAEIYLNDAEARLETGDVEGARKAVNMIRQRVGLPDLTESDPEKLRELIRKERRIEFAFEEQRFYDVRRWKIGPETQTTLHGVRFVSPTEFKVTKTDIRTWNDRLYLTPVPHDEIVRSSVLKQNLGY
glycan array binding signal (z-score) [1]: 1.52 | glycan array binding signal (z-score) (Fuc(a1-2)Gal(b1-3)GlcNAc): 0.399 | glycan array binding signal (z-score) [2]: -0.05 | glycan array binding signal (z-score) [3]: 0.403 | glycan array binding signal (z-score) (Fuc(a1-2)Gal(b1-4)GlcNAc): -0.892 | glycan array binding signal (z-score) [4]: -0.542 | glycan array binding signal (z-score) [5]: -0.071 | glycan array binding signal (z-score) (Fuc(a1-2)Gal6S(b1-4)Glc): 3.12 | glycan array binding signal (z-score) [6]: -0.674 | glycan array binding signal (z-score) [7]: -0.447 | glycan array binding signal (z-score) [8]: -0.83 | glycan array binding signal (z-score) [9]: 0.051 | glycan array binding signal (z-score) [10]: 0.855 | glycan array binding signal (z-score) [11]: -0.963 | glycan array binding signal (z-score) [12]: 0.848 | glycan array binding signal (z-score) (Fuc(a1-4)GlcNAc): -0.619 | glycan array binding signal (z-score) (Gal(a1-3)Gal(b1-4)Glc): -0.559 | glycan array binding signal (z-score) (Gal(a1-3)Gal(b1-4)GlcNAc): 7.53 | glycan array binding signal (z-score) [13]: -1.04 | glycan array binding signal (z-score) [14]: 2.85 | glycan array binding signal (z-score) [15]: -0.233 | glycan array binding signal (z-score) [16]: -0.284 | glycan array binding signal (z-score) [17]: 2.98 | glycan array binding signal (z-score) [18]: 0.08 | glycan array binding signal (z-score) [19]: -0.63 | glycan array binding signal (z-score) [20]: 8.35 | glycan array binding signal (z-score) [21]: 0.345 | glycan array binding signal (z-score) [22]: -1.05 | glycan array binding signal (z-score) [23]: -1.28 | glycan array binding signal (z-score) [24]: 3.53
